In PubChem BioAssay AID1159580 (chemical genetic matrix, 2015):
“And” between values parts separate entries of the source, which are not always exact repeats. Identical values can stand only once. Hit rate of the full screen: of about 5,500 compounds, about 2,000 (36%) were called active. Inconclusive results (about 18%) are left out. No stated cut-off is given here; in the data, active means normalized growth mostly below about 0.91 (no sharp cut-off); inconclusive means no clear call, values can overlap the other calls; inactive means mostly above about 0.92. This is one part of the list.

Test: chemical genetic growth profiling, strain panel (AID 1159580);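 further: tested at 20 µM; growth read once vehicle control cultures reached saturation at 30 °C; 1 = growth at the plate median or of vehicle wells; lower values mean less growth of the strain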
Conditions: growth OD

Measured: normalized growth

C[C@]12[C@H](O)CC3C(CC[C@@H]4C[C@@H](O)CC[C@]34C)[C@@]1(O)CC[C@@H]2C1=CC(=O)OC1 (stereo partly drawn)
inactive: S. cerevisiae deletion strains, locus YBR021W, strain FUR4, active compounds read low 1.05 | S. cerevisiae deletion strains, locus YBR229C, strain ROT2, active compounds read low 1.01 | S. cerevisiae deletion strains, locus YCL029C, strain bik1, active compounds read low 0.992 | S. cerevisiae deletion strains, locus YDL035C, strain GPR1, active compounds read low 1.07 | S. cerevisiae deletion strains, locus YDL074C, strain BRE1, active compounds read low 1.07 | S. cerevisiae deletion strains, locus YDL101C, strain DUN1, active compounds read low 1.01 | S. cerevisiae deletion strains, locus YDL134C, strain PPH21, active compounds read low 0.997 | S. cerevisiae deletion strains, locus YDL185W, strain tfp1, active compounds read low 0.987 | S. cerevisiae deletion strains, locus YDL192W, strain arf1, active compounds read low 1 | S. cerevisiae deletion strains, locus YDR101C, strain arx1, active compounds read low 1.01 | S. cerevisiae deletion strains, locus YDR162C, strain NBP2, active compounds read low 1.01 | S. cerevisiae deletion strains, locus YDR318W, strain mcm21, active compounds read low 0.999 | S. cerevisiae deletion strains, locus YDR388W, active compounds read low 0.976 | S. cerevisiae deletion strains, locus YDR502C, strain sam2, active compounds read low 0.971 | S. cerevisiae deletion strains, locus YER110C, active compounds read low 0.974 | S. cerevisiae deletion strains, locus YER155C, strain BEM2, active compounds read low 0.998 | S. cerevisiae deletion strains, locus YER167W, strain BCK2, active compounds read low 1.02 | S. cerevisiae deletion strains, locus YGL078C, strain dbp3, active compounds read low 0.979 | S. cerevisiae deletion strains, locus YGL086W, strain mad1, active compounds read low 0.983 | S. cerevisiae deletion strains, locus YGL248W, strain PDE1, active compounds read low 1.01 | S. cerevisiae deletion strains, locus YGR078C, strain PAC10, active compounds read low 1.01 | S. cerevisiae deletion strains, locus YGR135W, strain pre9, active compounds read low 0.941 | S. cerevisiae deletion strains, locus YGR252W, strain gcn5, active compounds read low 0.923 | S. cerevisiae deletion strains, locus YHR030C, strain SLT2, active compounds read low 1.01 and 1 | S. cerevisiae deletion strains, locus YHR079C, strain IRE1 (second series), active compounds read low 0.98 | S. cerevisiae deletion strains, locus YHR079C, strain IRE1, active compounds read low 0.993 | S. cerevisiae deletion strains, locus YHR094C, strain hxt1, active compounds read low 0.976 | S. cerevisiae deletion strains, locus YHR129C, strain ARP1, active compounds read low 1.01 | S. cerevisiae deletion strains, locus YHR200W, strain rpn10, active compounds read low 0.968 | S. cerevisiae deletion strains, locus YIL066C, strain RNR3, active compounds read low 1.04 | S. cerevisiae deletion strains, locus YIL073C, strain SPO22, active compounds read low 1 | S. cerevisiae deletion strains, locus YIL125W, strain kgd1, active compounds read low 0.984 | S. cerevisiae deletion strains, locus YIR030C, strain dcg1, active compounds read low 0.986 | S. cerevisiae deletion strains, locus YJL095W, strain BCK1, active compounds read low 0.999 and 0.994 | S. cerevisiae deletion strains, locus YJL134W, strain LCB3, active compounds read low 1.01 | S. cerevisiae deletion strains, locus YJL168C, strain set2, active compounds read low 0.994 | S. cerevisiae deletion strains, locus YJL187C, strain SWE1 (second series), active compounds read low 1.01 | S. cerevisiae deletion strains, locus YJR066W, strain TOR1, active compounds read low 0.903 | S. cerevisiae deletion strains, locus YKL009W, strain mrt4, active compounds read low 1.02 | S. cerevisiae deletion strains, locus YKL068W, active compounds read low 0.994 | S. cerevisiae deletion strains, locus YKL085W, strain MDH1 (second series), active compounds read low 0.975 | S. cerevisiae deletion strains, locus YKL085W, strain MDH1, active compounds read low 0.975 | S. cerevisiae deletion strains, locus YKR001C, strain vps1, active compounds read low 1.01 | S. cerevisiae deletion strains, locus YLR039C, strain RIC1, active compounds read low 1.05 | S. cerevisiae deletion strains, locus YLR058C, strain SHM2, active compounds read low 1.02 | S. cerevisiae deletion strains, locus YLR102C, strain apc9, active compounds read low 0.982 | S. cerevisiae deletion strains, locus YLR113W, strain HOG1, active compounds read low 1.03 | S. cerevisiae deletion strains, locus YLR262C, strain YPT6, active compounds read low 1.09 | S. cerevisiae deletion strains, locus YLR268W, strain sec22, active compounds read low 1.01 | S. cerevisiae deletion strains, locus YLR342W, strain FKS1 (second series), active compounds read low 1.05 | S. cerevisiae deletion strains, locus YLR371W, strain rom2, active compounds read low 0.996 | S. cerevisiae deletion strains, locus YLR418C, strain cdc73, active compounds read low 0.955 | S. cerevisiae deletion strains, locus YML016C, strain PPZ1, active compounds read low 1.02 | S. cerevisiae deletion strains, locus YML032C, strain rad52, active compounds read low 0.998 | S. cerevisiae deletion strains, locus YML124C, strain tub3, active compounds read low 0.986 | S. cerevisiae deletion strains, locus YMR078C, strain ctf18, active compounds read low 0.979 | S. cerevisiae deletion strains, locus YMR223W, strain ubp8, active compounds read low 0.974 | S. cerevisiae deletion strains, locus YMR307W, strain GAS1, active compounds read low 1.13 | S. cerevisiae deletion strains, locus YNL067W, strain RPL9B, active compounds read low 0.99 | S. cerevisiae deletion strains, locus YNL153C, strain GIM3, active compounds read low 1 | S. cerevisiae deletion strains, locus YNL183C, strain NPR1, active compounds read low 0.924 | S. cerevisiae deletion strains, locus YNL233W, strain BNI4, active compounds read low 1 | S. cerevisiae deletion strains, locus YNL250W, strain rad50, active compounds read low 0.974 | S. cerevisiae deletion strains, locus YNL271C, strain bni1, active compounds read low 0.991 | S. cerevisiae deletion strains, locus YNL298W, strain CLA4, active compounds read low 1.01 | S. cerevisiae deletion strains, locus YNL307C, strain MCK1, active compounds read low 0.977 | S. cerevisiae deletion strains, locus YNR052C, strain pop2, active compounds read low 0.965 | S. cerevisiae deletion strains, locus YOL012C, strain htz1 0.887 | S. cerevisiae deletion strains, locus YOL147C, strain pex11, active compounds read low 0.99 | S. cerevisiae deletion strains, locus YOR061W, strain CKA2, active compounds read low 1.04 | S. cerevisiae deletion strains, locus YOR069W, strain VPS5, active compounds read low 1.01 | S. cerevisiae deletion strains, locus YOR136W, strain idh2, active compounds read low 0.952 | S. cerevisiae deletion strains, locus YOR144C, strain elg1, active compounds read low 0.987 | S. cerevisiae deletion strains, locus YOR184W, strain ser1, active compounds read low 1.03 | S. cerevisiae deletion strains, locus YOR231W, strain MKK1, active compounds read low 1 | S. cerevisiae deletion strains, locus YOR316C, strain cot1, active compounds read low 0.982 | S. cerevisiae deletion strains, locus YPL256C, strain CLN2, active compounds read low 0.982 | S. cerevisiae deletion strains, locus YPR119W, strain clb2, active compounds read low 0.985 | S. cerevisiae deletion strains, locus YPR141C, strain kar3, active compounds read low 0.983 | S. cerevisiae deletion strains, locus YPR163C, strain tif3, active compounds read low 0.988 | S. cerevisiae deletion strains, locus YPR167C, strain met16, active compounds read low 0.984 | S. cerevisiae deletion strains, strain wtn01, active compounds read low 0.998 | S. cerevisiae strains, strain wild type, active compounds read low 1.03
